This is an account of results in PubChem BioAssay.

Activity calls are given as the source filed them.

Assay [1] can be described thus: optical density shifts of acrAB sulA E. coli – strain DRC41, OD650, 48 h, E. coli filamentation inducer project, primary screen (AID 1152).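 Further: E. coli MC1000 strain DRC41 lacking acrAB efflux pump and sulA.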 The following applies: higher = more signal, called active from +8 up or from −8 down.
A short description of assay [2]: probe aLefty1 binding on compound microarray – biochemical, small-molecule microarray, 635/667 nm fluorescence, primary screen (AID 1153).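 Further: score merges spot fluorescence with signal-to-noise ratio from the scanned slide images.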 To be noted: higher = more signal.
The nature of assay [3]: plasmodial surface anion channel blockers, osmotic lysis – cell-based, P. falciparum Indochina, OD700, 1 h, primary screen (AID 1154). The following applies: P. falciparum Indochina infected RBC osmotic lysis, higher = more signal, called active from +8 up or from −8 down.
A short description of assay [4]: plasmodial surface anion channel blockers, osmotic lysis – cell-based, P. falciparum Indochina, OD700, 2 h, primary screen (AID 1155).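 Further: lysis reports solute entry through the parasite surface anion channel PSAC.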 To be noted: P. falciparum Indochina infected erythrocytes, higher = more signal, called active from +8 up or from −8 down.
A short description of assay [5]: changes in parasitized red cell lysis, either direction – P. falciparum Indochina, OD700, 3 h, PSAC antagonist project, primary screen (AID 1156). The following applies: P. falciparum-infected erythrocytes, osmotic lysis, higher = more signal, called active from +8 up or from −8 down.
Assay [6] in a line: plasmodial surface anion channel blockers, osmotic lysis – cell-based, P. falciparum Indochina, OD700, 18 h, primary screen (AID 1157). The following applies: P. falciparum Indochina infected erythrocytes, osmotic lysis OD700, 18 h; higher = more signal, called active from +8 up or from −8 down.
The nature of assay [7]: S6 kinase pathway phospho-S6 level changes – cell-based, A549, cytoblot, luminescence, serum-stimulated, primary screen (AID 1158).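 Further: serum-stimulated A549 lung adenocarcinoma cells; signal is phosphorylated S6 detected by cytoblot immunostaining with HRP secondary.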 The following applies: 5 h, higher = more signal.
Assay [8] has as its target NADPH oxidase 2 (Homo sapiens) (UniProt P04839). Kind of assay: compounds shifting NOX2 Amplex Red fluorescence – cell-based, HEK293-NOX2, PMA-stimulated, NOX inhibitor project, primary screen (AID 1159). Further: test concentration not given here. To be noted: 45 min, higher = more signal, called active from +8 up or from −8 down.
Assay [9] addresses NADPH oxidase 4 (Homo sapiens) (UniProt Q9NPH5). The assay is described as follows: compounds shifting NOX4 Amplex Red fluorescence – cell-based, HEK293-NOX4, tetracycline-induced, NOX inhibitor project, primary screen (AID 1160). To be noted: HEK293-NOX4, Amplex Red H2O2 fluorescence, 45 min; higher = more signal, called active from +8 up or from −8 down.
The target of assay [10] is NADPH oxidase 5 (Homo sapiens) (UniProt Q96PH1). The assay is described as follows: compounds shifting NOX5 Amplex Red fluorescence – cell-based, HEK293-NOX5, NOX inhibitor project, primary screen (AID 1161). To be noted: HEK293-NOX5, ionomycin, 45 min, higher = more signal.
Assay [11] is described as follows: compound effects on lung adenocarcinoma cell viability – A549, calcein-AM fluorescence, 48 h, basal, profiling panel (AID 1162). Further: test concentration not given here. The following applies: higher = more signal.
Assay [12] is described as follows: compound effects on differentiated 3T3-L1 adipocyte viability – cell-based, 3T3-L1 adipocytes, calcein-AM fluorescence, 48 h, basal, profiling panel (AID 1163). Further: test concentration not given here. To be noted: 3T3-L1 adipocytes viability, higher = more signal.
The nature of assay [13]: compound effects on hepatocellular carcinoma cell viability – HepG2, calcein-AM fluorescence, 48 h, basal, profiling panel (AID 1164). Further: test concentration not given here. The following applies: higher = more signal.
The nature of assay [14]: compound effects on multiple myeloma cell viability – MM1S, calcein-AM fluorescence, 48 h, basal, profiling panel (AID 1165).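 Further: viability of MM1S multiple myeloma cells under basal unstimulated conditions; test concentration not given here.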 To be noted: higher = more signal.
Assay [15] is described as follows: calcein-AM signal in unstimulated myeloma cells – cell-based, calcein-AM fluorescence, 48 h, PK04 Diversity Set, profiling panel (AID 1166).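 Further: cells grown under basal conditions without added stimulus; test concentration not given here.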 To be noted: RPMI8226 myeloma viability, higher = more signal.
Assay [16] can be described thus: JC-1 mitochondrial signal, unstimulated HepG2 cells – cell-based, JC-1 fluorescence, 24 h, 100 nL compound, profiling panel (AID 1167). Further: test concentration not given here. To be noted: HepG2 mitochondrial potential, higher = more signal.
Assay [17] in a line: JC-1 mitochondrial signal, unstimulated adipocytes – cell-based, JC-1 fluorescence, 3T3-L1 adipocytes, 24 h, 100 nL compound, profiling panel (AID 1168). Further: test concentration not given here. The following applies: JC-1 mitochondrial fluorescence, higher = more signal, called active from +8 up or from −8 down.
The nature of assay [18]: JC-1 mitochondrial signal, unstimulated myeloma cells – cell-based, JC-1 fluorescence, RPMI8226, 24 h, 100 nL compound, profiling panel (AID 1169). Further: test concentration not given here. To be noted: JC-1 mitochondrial potential fluorescence, higher = more signal.
Assay [19] is described as follows: JC-1 mitochondrial signal, unstimulated MM1S myeloma – cell-based, JC-1 fluorescence, 24 h, 100 nL compound, profiling panel (AID 1170). Further: test concentration not given here. To be noted: MM1S mitochondrial potential, higher = more signal.
Assay [20] can be described thus: resazurin metabolic signal in A549 cells – cell-based, resazurin fluorescence, 24 h, PK04 Diversity Set, profiling panel (AID 1171). Further: test concentration not given here. The following applies: A549 viability, higher = more signal, called active from +8 up or from −8 down. Background: Resazurin is reduced to fluorescent resorufin, in cell work by metabolically active cells.

Chain of NADPH oxidase 2 (Homo sapiens) (P04839 whole entry, looked up): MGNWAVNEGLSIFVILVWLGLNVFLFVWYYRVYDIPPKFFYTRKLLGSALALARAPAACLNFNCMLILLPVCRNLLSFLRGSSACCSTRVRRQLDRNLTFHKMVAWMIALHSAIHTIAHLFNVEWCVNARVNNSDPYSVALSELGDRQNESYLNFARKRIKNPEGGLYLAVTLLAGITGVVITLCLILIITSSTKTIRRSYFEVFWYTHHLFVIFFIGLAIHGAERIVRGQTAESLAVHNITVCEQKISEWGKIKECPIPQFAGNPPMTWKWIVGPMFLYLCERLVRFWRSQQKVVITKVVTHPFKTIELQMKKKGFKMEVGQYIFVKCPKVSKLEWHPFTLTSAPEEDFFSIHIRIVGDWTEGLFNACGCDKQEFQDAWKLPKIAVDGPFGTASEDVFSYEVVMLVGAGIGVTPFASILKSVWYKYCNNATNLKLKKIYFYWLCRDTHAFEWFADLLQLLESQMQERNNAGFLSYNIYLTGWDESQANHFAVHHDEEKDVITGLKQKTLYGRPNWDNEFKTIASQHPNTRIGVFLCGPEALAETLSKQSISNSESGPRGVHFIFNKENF
Chain of NADPH oxidase 4 (Homo sapiens) (Q9NPH5 whole entry, looked up): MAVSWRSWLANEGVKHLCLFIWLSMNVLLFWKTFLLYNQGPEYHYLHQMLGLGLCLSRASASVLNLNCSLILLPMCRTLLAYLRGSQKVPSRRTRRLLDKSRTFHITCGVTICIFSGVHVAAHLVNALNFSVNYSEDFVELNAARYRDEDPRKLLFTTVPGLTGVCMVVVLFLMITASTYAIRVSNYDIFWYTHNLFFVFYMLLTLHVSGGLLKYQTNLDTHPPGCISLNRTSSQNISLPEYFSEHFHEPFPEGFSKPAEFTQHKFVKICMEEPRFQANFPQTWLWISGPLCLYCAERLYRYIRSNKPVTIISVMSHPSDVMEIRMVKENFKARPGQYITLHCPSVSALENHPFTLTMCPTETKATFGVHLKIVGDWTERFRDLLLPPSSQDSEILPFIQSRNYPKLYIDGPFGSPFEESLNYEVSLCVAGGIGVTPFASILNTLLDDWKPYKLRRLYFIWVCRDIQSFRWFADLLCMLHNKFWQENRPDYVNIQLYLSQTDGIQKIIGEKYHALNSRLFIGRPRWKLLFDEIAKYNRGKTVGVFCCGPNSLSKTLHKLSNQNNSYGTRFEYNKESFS
Chain of NADPH oxidase 5 (Homo sapiens) (Q96PH1 whole entry, looked up): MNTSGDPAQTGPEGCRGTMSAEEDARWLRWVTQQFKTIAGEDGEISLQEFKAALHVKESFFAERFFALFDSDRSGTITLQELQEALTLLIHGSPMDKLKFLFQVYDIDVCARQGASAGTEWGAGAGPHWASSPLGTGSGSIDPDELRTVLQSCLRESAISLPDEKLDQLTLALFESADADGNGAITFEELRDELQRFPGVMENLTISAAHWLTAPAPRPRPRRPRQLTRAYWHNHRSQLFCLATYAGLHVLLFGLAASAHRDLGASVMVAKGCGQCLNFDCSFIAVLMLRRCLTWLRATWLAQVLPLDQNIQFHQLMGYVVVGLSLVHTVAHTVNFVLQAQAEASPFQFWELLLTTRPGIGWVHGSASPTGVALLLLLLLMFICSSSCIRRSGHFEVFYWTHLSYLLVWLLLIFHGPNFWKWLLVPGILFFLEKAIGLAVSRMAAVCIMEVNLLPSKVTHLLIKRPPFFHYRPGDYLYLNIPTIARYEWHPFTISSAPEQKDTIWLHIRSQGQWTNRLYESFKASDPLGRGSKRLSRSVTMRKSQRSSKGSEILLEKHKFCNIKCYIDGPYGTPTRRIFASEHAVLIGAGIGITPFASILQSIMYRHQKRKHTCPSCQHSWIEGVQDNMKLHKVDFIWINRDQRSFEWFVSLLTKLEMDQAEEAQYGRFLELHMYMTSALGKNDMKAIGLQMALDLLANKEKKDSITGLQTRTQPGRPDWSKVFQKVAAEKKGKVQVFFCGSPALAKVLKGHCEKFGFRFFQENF

As to `O=C1[C@H]2[C@H]3[C@H](O)[C@H](O)CC(=NOC[C@@H](O)COCc4ccco4)[C@H]3CC[C@H]2C(=O)N1c1ccc(F)cc1F`, the z-score in assay [1] is -0.575 (inactive); in [3], 1.12 (inactive); in [4] it was -0.479 (inactive); in [5], 0.679 (inactive); in assay [6], -1.14 (inactive); in [7] it was 1.69. For the same compound, the z-score in [8] was -0.249 (inactive); in assay [9] it was 0.498 (inactive); in assay [10], 1.09; in assay [11] it was 1.1; in assay [12], 1.06; in assay [13], -0.0367. Besides, the z-score in assay [14] is 0.621; in [15], -0.478; in assay [16], 0.501; in assay [17] it was -0.162 (inactive); in assay [18], -0.117; in [19], -1.68. Moreover, in assay [20], the z-score was 0.224 (inactive). Moreover, in [2], the composite z-score worked out at 0.153.
As to `O=C1[C@H]2[C@H]3[C@H](O)[C@H](O)CC(=NOCc4ccccc4)[C@@H]3CC[C@H]2C(=O)N1Cc1ccc2c(c1)OCO2`, the z-score in assay [1] was 0.0628 (inactive); in assay [3], 6.28 (inactive); in assay [4], 1.02 (inactive); in [5], 1.06 (inactive); in assay [6], 0.354 (inactive); in [7] it was 0.0008. The z-score in assay [8] is 1.09 (inactive); in [9], 0.665 (inactive); in [10], -1.01; in assay [11] it was -0.152; in assay [12], -0.121; in [13] it was -0.937. For the same compound, the z-score was 0.266 in assay [14]; -2.81 in assay [15]; -0.335 in assay [16]; 0.17 (inactive) in assay [17]; -0.234 in assay [18]; -0.0728 in assay [19]. The z-score in [20] is 0.688 (inactive). For the same compound, the composite z-score in assay [2] worked out at 0.217.
Consider `CCOC(=O)[C@H](CC(C)C)NC(=O)CCC1CC(OC(=O)NCc2cccc3ccccc23)CC2(CCCC(COC(=O)NCC3CCCCC3)O2)O1` (stereo not given in full), for which the z-score in assay [1] was -0.398 (inactive); in assay [3], 0.864 (inactive); in assay [4], -1.04 (inactive); in assay [5], 0.552 (inactive); in assay [6], -1.35 (inactive); in [7], 1.64. Besides, the z-score is -2.61 (inactive) in assay [8]; -1.93 (inactive) in [9]; -2.79 in assay [10]; -0.15 in assay [11]; 1.09 in assay [12]; -0.993 in [13]. Also, the z-score in [14] is -2.66; in assay [15] it was -1.28; in assay [16], 0.895; in [17], -0.0758 (inactive); in assay [18] it was 0.273; in [19], -0.929. Also, the z-score in assay [20] was 0.945 (inactive). This compound gave a composite z-score in assay [2] of 0.183.
Take `CSCC[C@@H]1NC(=O)CC=C[C@@H](C)COC(=O)[C@@H](C)COC1=O`: the z-score in assay [1] is -0.136 (inactive); in assay [3], -0.434 (inactive); in assay [4], 0.28 (inactive); in [5], 0.742 (inactive); in assay [6], 0.0841 (inactive); in assay [7], -0.0649. Also, the z-score in assay [8] was -1.13 (inactive); in assay [9], 0.279 (inactive); in assay [10], 0.238; in assay [11] it was 0.63; in assay [12], 0.115; in assay [13], 1.47. In addition, the z-score in assay [14] is 0.269; in [15], 0.341; in [16] it was 0.852; in [17], 0.0903 (inactive); in [18] it was -0.994; in assay [19], -0.122. In addition, the z-score in assay [20] was 0.377 (inactive). Further, the composite z-score in [2] was -0.283.
